Measurements from PubChem BioAssay (EPA / NIEHS).
Active and inactive are the calls of the source. Rule for the calls: active = hit-call score of the fitted dose curve at least 0.9, where 1 is the maximum; inactive = score below 0.9.

Legend:
[1] = target: Bile acid receptor (Homo sapiens) (UniProt Q96RI1); experiment: ATG_IR1_CIS: Attagene CIS-FACTORIAL HepG2 Assay for human Nuclear Receptor Subfamily 1 Group H Member 4 (NR1H4), IR1 submotif (AID 2282946); conditions: IR1 reporter transcription, actives raise or lower the signal
Chain of Bile acid receptor (Homo sapiens) (Q96RI1 whole entry, looked up): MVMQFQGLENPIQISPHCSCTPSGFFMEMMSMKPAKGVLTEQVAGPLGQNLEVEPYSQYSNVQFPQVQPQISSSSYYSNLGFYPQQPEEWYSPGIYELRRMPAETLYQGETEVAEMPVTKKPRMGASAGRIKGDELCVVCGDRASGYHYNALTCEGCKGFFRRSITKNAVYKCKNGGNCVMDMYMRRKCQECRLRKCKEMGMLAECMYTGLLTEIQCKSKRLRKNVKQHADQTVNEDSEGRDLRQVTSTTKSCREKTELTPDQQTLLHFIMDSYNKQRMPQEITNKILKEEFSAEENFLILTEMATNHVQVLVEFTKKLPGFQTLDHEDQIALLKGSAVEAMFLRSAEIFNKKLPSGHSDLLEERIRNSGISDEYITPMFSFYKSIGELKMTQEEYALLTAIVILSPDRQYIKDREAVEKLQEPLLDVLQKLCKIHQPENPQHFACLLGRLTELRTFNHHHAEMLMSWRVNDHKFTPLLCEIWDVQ
Method in brief: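 Transient MRTU transfection, HepG2; 24 h dosing; RNA → RT-PCR → 6-FAM primer extension → HpaI digest → capillary electrophoresis fluorescence. Gain/loss of signal fitted relative to DMSO.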

[2] = ATG_GRE_CIS: Attagene CIS-FACTORIAL HepG2 Assay for human Glucocorticoid Response Elements (GRE) (AID 2282947); conditions: HepG2 GRE cis-reporter, Attagene multiplex mRNA; actives raise or lower the signal
Method in brief: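 Following 24 h chemical exposure of transiently transfected HepG2 cells, total RNA was reverse-transcribed and reporter cDNA amplified, fluorescently labelled and sized by capillary electrophoresis. Signal gain or loss was fitted relative to DMSO vehicle.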

[3] = ATG_ISRE_CIS: Attagene CIS-FACTORIAL HepG2 Assay for human Interferon Regulatory Factor 1 (IRF1) binding to an Interferon-Stimulated Response Element (ISRE) (AID 2282948); conditions: HepG2 ISRE cis-reporter (Attagene), mRNA transcription readout; actives raise or lower the signal
Method in brief: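 Transiently transfected HepG2 cells carrying cis-element reporter units, dosed 24 hours. Reporter mRNA quantified by RT-PCR, fluorescent primer extension, HpaI digestion and capillary electrophoresis. Bidirectional fitting relative to DMSO.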

[4] = ATG_M_32_CIS: Attagene CIS-FACTORIAL HepG2 Assay for M32 Transcription Factor (Internal Marker) (AID 2282949); conditions: HepG2 Attagene cis-factorial M32 reporter, mRNA; actives raise or lower the signal;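 note: background control marker of the multiplexed CIS panel rather than a real target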
Method in brief: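 HepG2 cells transiently transfected with multiplexed cis-regulated reporter units, dosed 24 h. Reporter mRNA quantified by RT-PCR, 6-FAM labelling, HpaI digestion and capillary electrophoresis; bidirectional fit vs DMSO.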

[5] = ATG_M_06_CIS: Attagene CIS-FACTORIAL HepG2 Assay for M06 Transcription Factor (Internal Marker) (AID 2282950); conditions: HepG2 Attagene CIS-FACTORIAL M06 internal marker reporter; actives raise or lower the signal
Method in brief: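 Cells (HepG2, transiently carrying cis-driven reporter units) receive chemical for 24 h before RNA isolation. Reporter cDNA is PCR-amplified, FAM-labelled by primer extension, HpaI-digested and sized on a capillary analyser.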

[6] = ATG_MRE_CIS: Attagene CIS-FACTORIAL HepG2 Assay for human Metal Responsive Element (MRE) (AID 2282954); conditions: HepG2 MRE cis-reporter transcription, Attagene multiplex; actives raise or lower the signal
Method in brief: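 Step one: transfect HepG2 with cis-regulated reporter units. Step two: dose 24 h. Step three: isolate RNA, RT-PCR, 6-FAM label, HpaI digest, capillary electrophoresis. Fit bidirectionally to DMSO.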

[7] = ATG_PBREM_CIS: Attagene CIS-FACTORIAL HepG2 Assay for human Phenobarbital-responsive Enhancer Module (PBREM) (AID 2282955); conditions: HepG2 PBREM cis-reporter, Attagene multiplexed transcription; actives raise or lower the signal
Method in brief: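 HepG2 cells transiently transfected with multiple cis-regulated reporter units measure endogenous transcription factor activity; 24 h compound exposure. Reporter mRNA quantified by RT-PCR, fluorescent labelling, HpaI digestion and capillary electrophoresis; bidirectional fit versus DMSO.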

[8] = target: Paired box protein Pax-6 (Homo sapiens) (UniProt P26367); experiment: ATG_Pax6_CIS: Attagene CIS-FACTORIAL HepG2 Assay for human Paired Box 6 (PAX6) (AID 2282956); conditions: HepG2 CIS-FACTORIAL PAX6 reporter transcription, RNA readout; actives raise or lower the signal
Chain of Paired box protein Pax-6 (Homo sapiens) (P26367 whole entry, looked up): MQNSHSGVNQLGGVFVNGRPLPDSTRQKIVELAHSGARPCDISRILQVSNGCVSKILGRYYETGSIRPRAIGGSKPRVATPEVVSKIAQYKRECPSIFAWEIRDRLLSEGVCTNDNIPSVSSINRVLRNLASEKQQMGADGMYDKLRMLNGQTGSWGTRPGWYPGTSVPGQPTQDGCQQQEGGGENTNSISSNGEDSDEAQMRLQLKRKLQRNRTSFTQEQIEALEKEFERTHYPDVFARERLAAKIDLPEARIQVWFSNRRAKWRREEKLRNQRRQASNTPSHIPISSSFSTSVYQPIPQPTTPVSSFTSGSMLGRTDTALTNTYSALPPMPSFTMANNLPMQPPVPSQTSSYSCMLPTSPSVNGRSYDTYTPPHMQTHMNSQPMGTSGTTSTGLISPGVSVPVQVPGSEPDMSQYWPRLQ
Method in brief: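 HepG2 cells transiently transfected with cis-promoter-driven multiplexed reporter units sensing endogenous transcription factor activity; 24 h chemical exposure. Reporter mRNA quantified by RT-PCR, 6-FAM labelling, HpaI digestion and capillary electrophoresis; bidirectional fit versus DMSO baseline.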

[9] = ATG_PPRE_CIS: Attagene CIS-FACTORIAL HepG2 Assay for human Peroxisome Proliferator-activated Response Element (PPRE) (AID 2282958); conditions: HepG2 PPRE cis-element reporter, Attagene transcription factor profiling; actives raise or lower the signal
Method in brief: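 HepG2 cells are transiently transfected with multiplexed cis-promoter reporter units to report endogenous PPAR activity. After 24 h dosing, reporter mRNA is read by RT-PCR and capillary electrophoresis. Fitting is bidirectional against DMSO.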

[10] = ATG_RORE_CIS: Attagene CIS-FACTORIAL HepG2 Assay for human RAR-related Orphan Receptor Element (RORE) (AID 2282959); conditions: HepG2 Attagene cis-factorial RORE reporter, mRNA; actives raise or lower the signal
Method in brief: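 HepG2 cells carrying transiently transfected cis-regulated reporter units; RORE-driven reporter mRNA quantified 24 h post-dosing by RT-PCR, 6-FAM primer extension, HpaI digestion and capillary electrophoresis. Bidirectional fit versus DMSO.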

[11] = ATG_Sox_CIS: Attagene CIS-FACTORIAL HepG2 Assay for human SRY-box transcription factor (SOX) (AID 2282960); conditions: HepG2 Attagene cis-factorial SOX reporter, mRNA; actives raise or lower the signal
Method in brief: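 HepG2 cells transiently transfected with multiple cis-regulated reporter units, then dosed for 24 h. Reporter mRNA quantified by RT-PCR, fluorescent labelling, HpaI digestion and capillary electrophoresis; bidirectional fit versus DMSO.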

[12] = target: Transcription factor Sp1 (Homo sapiens) (UniProt P08047); experiment: ATG_Sp1_CIS: Attagene CIS-FACTORIAL HepG2 Assay for human Specificity Protein 1 (Sp1) (AID 2282961); conditions: HepG2 Sp1 cis-reporter transcription, actives raise or lower the signal
Chain of Transcription factor Sp1 (Homo sapiens) (P08047 whole entry, looked up): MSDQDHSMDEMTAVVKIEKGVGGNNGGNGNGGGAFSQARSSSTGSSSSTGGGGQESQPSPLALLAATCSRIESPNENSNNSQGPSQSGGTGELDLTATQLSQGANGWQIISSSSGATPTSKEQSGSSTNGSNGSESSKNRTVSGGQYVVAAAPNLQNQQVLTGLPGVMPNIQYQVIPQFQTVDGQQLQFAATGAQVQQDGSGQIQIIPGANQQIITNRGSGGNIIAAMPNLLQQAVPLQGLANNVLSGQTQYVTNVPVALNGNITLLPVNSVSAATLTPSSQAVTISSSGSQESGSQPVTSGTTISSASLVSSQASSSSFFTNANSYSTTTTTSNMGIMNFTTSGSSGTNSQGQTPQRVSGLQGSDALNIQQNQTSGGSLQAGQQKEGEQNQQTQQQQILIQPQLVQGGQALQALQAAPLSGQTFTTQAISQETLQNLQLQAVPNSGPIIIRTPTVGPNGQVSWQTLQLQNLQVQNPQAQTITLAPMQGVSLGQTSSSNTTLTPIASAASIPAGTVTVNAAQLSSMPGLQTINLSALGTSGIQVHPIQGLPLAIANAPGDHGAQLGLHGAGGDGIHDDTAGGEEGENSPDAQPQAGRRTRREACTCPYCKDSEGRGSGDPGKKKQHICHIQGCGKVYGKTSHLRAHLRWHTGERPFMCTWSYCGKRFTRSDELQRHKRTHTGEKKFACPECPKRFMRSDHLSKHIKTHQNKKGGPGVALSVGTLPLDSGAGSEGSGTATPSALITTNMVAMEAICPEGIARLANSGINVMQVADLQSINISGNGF
Method in brief: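 HepG2 cells transiently transfected with multiplexed cis-regulated reporter constructs, chemical exposure 24 h. Reporter mRNA quantified by RT-PCR with capillary electrophoresis; bidirectional fit relative to DMSO.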

[13] = ATG_SREBP_CIS: Attagene CIS-FACTORIAL HepG2 Assay for human Sterol Regulatory Element Binding (SREBP) (AID 2282962); conditions: HepG2 Attagene cis-factorial SREBP reporter, mRNA; actives raise or lower the signal
Method in brief: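 HepG2 cells transiently transfected with multiplexed cis-promoter reporter units sensing endogenous transcription factors; reporter mRNA measured 24 h after dosing by RT-PCR, 6-FAM labeling, HpaI digestion and capillary electrophoresis. Bidirectional fit versus DMSO.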

[14] = target: Signal transducer and activator of transcription 3 (Homo sapiens) (UniProt P40763); experiment: ATG_STAT3_CIS: Attagene CIS-FACTORIAL HepG2 Assay for human Signal Transducer and Activator of Transcription 3 (STAT3) (AID 2282963); conditions: HepG2, Attagene cis-factorial STAT3 reporter transcription; actives raise or lower the signal
Chain of Signal transducer and activator of transcription 3 (Homo sapiens) (P40763 whole entry, looked up): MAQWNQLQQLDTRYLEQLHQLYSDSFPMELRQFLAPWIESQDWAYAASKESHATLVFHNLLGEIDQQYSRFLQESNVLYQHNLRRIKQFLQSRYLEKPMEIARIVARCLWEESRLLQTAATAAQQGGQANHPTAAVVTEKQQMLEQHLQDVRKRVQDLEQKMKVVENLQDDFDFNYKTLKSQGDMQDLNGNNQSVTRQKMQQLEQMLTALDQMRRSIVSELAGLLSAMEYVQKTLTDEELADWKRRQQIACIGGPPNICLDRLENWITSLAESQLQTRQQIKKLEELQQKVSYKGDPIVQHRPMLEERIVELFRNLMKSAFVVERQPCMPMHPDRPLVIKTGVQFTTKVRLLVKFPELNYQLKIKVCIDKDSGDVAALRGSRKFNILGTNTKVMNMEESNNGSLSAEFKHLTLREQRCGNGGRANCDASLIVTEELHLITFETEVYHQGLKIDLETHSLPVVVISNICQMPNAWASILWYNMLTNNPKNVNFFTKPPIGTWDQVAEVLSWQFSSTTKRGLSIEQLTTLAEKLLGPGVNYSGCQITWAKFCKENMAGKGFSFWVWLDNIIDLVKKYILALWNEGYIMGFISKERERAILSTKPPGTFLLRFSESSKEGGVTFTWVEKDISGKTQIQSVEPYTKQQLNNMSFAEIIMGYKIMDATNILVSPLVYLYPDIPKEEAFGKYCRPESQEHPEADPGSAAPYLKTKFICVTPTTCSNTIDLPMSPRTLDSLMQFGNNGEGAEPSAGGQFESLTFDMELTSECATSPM
Method in brief: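 Transcript-level reporter assay. HepG2 transient MRTU transfection, 24 h exposure, fluorescence detection after RT-PCR and CE; DMSO baseline.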

[15] = ATG_TA_CIS: Attagene CIS-FACTORIAL HepG2 Assay for human TA Basal Promoter (AID 2282964); conditions: HepG2 Attagene CIS-factorial TA basal promoter reporter; actives raise or lower the signal
Method in brief: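 Background internal-marker endpoint from a 52-component HepG2 cis-reporter panel. Cells treated 24 h; reporter transcripts quantified via RT-PCR and CE fluorescence against DMSO baseline.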

[16] = ATG_TCF_b_cat_CIS: Attagene CIS-FACTORIAL HepG2 Assay for human T-Cell-Factor with beta-catenin (TCF/b-cat) (AID 2282965); conditions: HepG2 TCF/beta-catenin cis-reporter transcription, actives raise or lower the signal
Method in brief: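 In this cis-format system, transfected HepG2 cells report endogenous transcription factor activity. Readout after 24 h exposure is reporter transcript abundance from RT-PCR and capillary electrophoresis, analysed for gain or loss of signal versus DMSO.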

[17] = target: Hypoxia-inducible factor 1-alpha (Homo sapiens) (UniProt Q16665); experiment: ATG_HIF1a_CIS: Attagene CIS-FACTORIAL HepG2 Assay for human Hypoxia Inducible Factor 1 (HIF1A) (AID 2282951); conditions: HepG2 Attagene cis-factorial HIF1a reporter transcription; actives raise or lower the signal
Chain of Hypoxia-inducible factor 1-alpha (Homo sapiens) (Q16665 whole entry, looked up): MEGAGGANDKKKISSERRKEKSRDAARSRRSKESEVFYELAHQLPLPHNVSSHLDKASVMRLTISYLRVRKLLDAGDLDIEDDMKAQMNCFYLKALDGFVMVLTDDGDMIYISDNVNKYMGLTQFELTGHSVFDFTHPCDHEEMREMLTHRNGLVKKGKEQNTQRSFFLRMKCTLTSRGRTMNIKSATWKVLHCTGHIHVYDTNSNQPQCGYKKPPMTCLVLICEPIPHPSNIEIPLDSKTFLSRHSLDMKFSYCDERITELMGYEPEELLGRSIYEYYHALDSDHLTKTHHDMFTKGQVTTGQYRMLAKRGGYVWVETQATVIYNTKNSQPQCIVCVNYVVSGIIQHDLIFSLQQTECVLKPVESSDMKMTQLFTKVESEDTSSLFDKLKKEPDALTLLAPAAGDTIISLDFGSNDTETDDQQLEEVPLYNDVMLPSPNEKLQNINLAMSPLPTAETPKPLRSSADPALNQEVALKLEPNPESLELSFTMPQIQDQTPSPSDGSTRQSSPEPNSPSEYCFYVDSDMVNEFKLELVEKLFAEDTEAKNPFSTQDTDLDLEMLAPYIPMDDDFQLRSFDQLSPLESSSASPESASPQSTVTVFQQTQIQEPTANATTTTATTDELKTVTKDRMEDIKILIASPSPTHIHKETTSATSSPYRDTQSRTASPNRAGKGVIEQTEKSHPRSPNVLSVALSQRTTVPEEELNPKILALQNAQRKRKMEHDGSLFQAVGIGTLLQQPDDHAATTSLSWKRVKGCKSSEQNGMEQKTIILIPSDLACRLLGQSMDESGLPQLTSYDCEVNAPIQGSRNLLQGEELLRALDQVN
Method in brief: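 HepG2 cells transiently transfected with multiple cis-regulated reporter transcription units measure endogenous transcription factor activity. After 24 h exposure, reporter mRNA is quantified by RT-PCR with 6-FAM labelling, HpaI digestion and capillary electrophoresis. Bidirectional fitting against DMSO.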

[18] = target: Hepatocyte nuclear factor 6 (Homo sapiens) (UniProt Q9UBC0); experiment: ATG_HNF6_CIS: Attagene CIS-FACTORIAL HepG2 Assay for human Hepatocyte Nuclear Factor 6 (HNF6) (AID 2282952); conditions: HepG2 Attagene cis-factorial HNF6 reporter transcription; actives raise or lower the signal
Chain of Hepatocyte nuclear factor 6 (Homo sapiens) (Q9UBC0 whole entry, looked up): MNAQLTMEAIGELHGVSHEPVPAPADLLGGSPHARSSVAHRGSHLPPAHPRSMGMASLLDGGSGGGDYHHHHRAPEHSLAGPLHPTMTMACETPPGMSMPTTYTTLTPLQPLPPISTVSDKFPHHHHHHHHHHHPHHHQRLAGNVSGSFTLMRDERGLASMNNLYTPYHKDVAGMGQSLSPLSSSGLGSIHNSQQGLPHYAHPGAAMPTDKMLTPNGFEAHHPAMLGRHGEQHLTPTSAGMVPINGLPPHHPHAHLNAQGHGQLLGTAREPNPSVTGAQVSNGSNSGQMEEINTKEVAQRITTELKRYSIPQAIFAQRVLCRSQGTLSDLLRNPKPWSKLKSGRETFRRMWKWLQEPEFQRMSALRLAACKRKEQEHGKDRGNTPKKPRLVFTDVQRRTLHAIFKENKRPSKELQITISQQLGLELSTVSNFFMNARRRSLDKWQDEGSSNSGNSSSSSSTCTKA
Method in brief: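 Transiently transfected HepG2 cells expressing cis-regulated reporter transcription units were exposed to chemical for 24 h in a 24-well format. Reporter transcript abundance was determined by fluorescence capillary electrophoresis.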

[19] = ATG_PXRE_CIS: Attagene CIS-FACTORIAL HepG2 Assay for human Pregnane X Receptor Element (PXRE) (AID 2282957); conditions: HepG2 Attagene CIS-FACTORIAL PXRE reporter, mRNA; actives raise or lower the signal
Method in brief: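 Cis-element reporter mRNA in human hepatoma HepG2 cells is measured 24 h post-dosing by RT-PCR, primer-extension labeling and capillary electrophoresis; gain or loss of signal is fitted relative to DMSO.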

Measured: AC50

Cc1c(OCC(F)(F)F)ccnc1CS(=O)c1nc2ccccc2[nH]1 (stereo not given)
active: [6] 73.1 µM | [8] 43.5 µM | [10] 19.8 µM | [15] 37.3 µM | [16] 57.7 µM
not listed: [17] | [18] | [19]
inactive: all other assays above

O=C(O)c1ccc(O)cc1
not listed: [3]
inactive: all other assays above

C=C1CC[C@H](O)C/C1=C/C=C1\CCC[C@]2(C)[C@@H]([C@H](C)/C=C/[C@H](C)C(C)C)CC[C@@H]12
not listed: [9] | [10] | [17] | [19]
inactive: all other assays above

COCCc1ccc(OCC(O)CNC(C)C)cc1 (stereo not given)
active: [19] 55 µM
not listed: [10] | [16] | [17]
inactive: all other assays above
